# Experiments:
# Assay in all cases: DAPPL (digital affinity profiling via proximity ligation, sequencing); 10 mM Tris-HCl pH 7.5, 50 mM NaCl, 1 mM DTT, 4% glycerol, room temperature, 30 min; GST-TFs on glutathione beads, 16-mer random dsDNA library, 0.1% formaldehyde crosslink after washing; high values mean tight binding
# Details in all cases: protein: recombinant; tags: N-terminal GST; dsDNA, one strand shown
# ELF3 = biological target: T1, ELF3 (Homo sapiens, UniProt P78545 1-371)
# T1 sequence: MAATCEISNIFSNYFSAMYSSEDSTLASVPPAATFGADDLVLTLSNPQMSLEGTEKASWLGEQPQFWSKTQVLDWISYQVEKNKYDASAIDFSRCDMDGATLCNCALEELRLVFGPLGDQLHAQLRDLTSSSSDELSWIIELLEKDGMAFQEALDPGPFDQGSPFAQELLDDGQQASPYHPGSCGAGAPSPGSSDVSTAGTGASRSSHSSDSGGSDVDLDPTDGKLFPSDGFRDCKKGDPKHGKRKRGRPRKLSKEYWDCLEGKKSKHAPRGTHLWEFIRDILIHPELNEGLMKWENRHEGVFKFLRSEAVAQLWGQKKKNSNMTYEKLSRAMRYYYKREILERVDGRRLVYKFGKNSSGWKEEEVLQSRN
# Outline: (§1)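 Yeast served to express human transcription factors as GST fusions, which were then captured on glutathione beads and labelled with DNA barcodes. Pooled with a tag-only sample, they were incubated with 200 nmole of a 16-mer random double-stranded DNA library for 30 min at room temperature in Tris/NaCl/DTT/glycerol buffer, washed, crosslinked with 0.1% formaldehyde, ligated by proximity, amplified by PCR and sequenced. Dividing each hexamer's read frequency for a factor by its frequency for the tag-only sample gives the binding signal.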
# SPDEF = biological target: T2, SPDEF (Homo sapiens, UniProt O95238 1-335)
# T2 sequence: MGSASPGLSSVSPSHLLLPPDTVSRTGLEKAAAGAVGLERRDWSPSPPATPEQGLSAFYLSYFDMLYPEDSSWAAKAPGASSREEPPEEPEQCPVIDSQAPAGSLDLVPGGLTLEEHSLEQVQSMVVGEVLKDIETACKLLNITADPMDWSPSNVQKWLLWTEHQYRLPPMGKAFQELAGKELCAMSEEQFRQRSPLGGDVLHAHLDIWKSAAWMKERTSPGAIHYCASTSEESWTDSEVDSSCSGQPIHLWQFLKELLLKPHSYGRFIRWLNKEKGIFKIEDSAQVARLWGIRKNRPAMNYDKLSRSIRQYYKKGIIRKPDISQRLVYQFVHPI
# Outline: as §1
# CRX = CRX (Homo sapiens, UniProt O43186 1-299)
# Outline: as §1
# EHF = biological target: T3, EHF (Homo sapiens, UniProt Q9NZC4 1-300)
# T3 sequence: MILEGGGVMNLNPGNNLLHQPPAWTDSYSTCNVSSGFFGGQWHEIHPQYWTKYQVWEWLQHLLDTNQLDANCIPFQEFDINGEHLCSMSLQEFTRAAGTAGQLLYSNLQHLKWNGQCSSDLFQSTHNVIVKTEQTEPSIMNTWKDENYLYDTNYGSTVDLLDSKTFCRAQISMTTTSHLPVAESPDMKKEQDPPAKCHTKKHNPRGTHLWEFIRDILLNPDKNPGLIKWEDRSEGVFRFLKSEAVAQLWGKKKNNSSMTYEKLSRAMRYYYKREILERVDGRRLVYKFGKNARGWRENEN
# Outline: as §1
# ELK3 = biological target: T4, ELK3 (Homo sapiens, UniProt P41970 1-407)
# T4 sequence: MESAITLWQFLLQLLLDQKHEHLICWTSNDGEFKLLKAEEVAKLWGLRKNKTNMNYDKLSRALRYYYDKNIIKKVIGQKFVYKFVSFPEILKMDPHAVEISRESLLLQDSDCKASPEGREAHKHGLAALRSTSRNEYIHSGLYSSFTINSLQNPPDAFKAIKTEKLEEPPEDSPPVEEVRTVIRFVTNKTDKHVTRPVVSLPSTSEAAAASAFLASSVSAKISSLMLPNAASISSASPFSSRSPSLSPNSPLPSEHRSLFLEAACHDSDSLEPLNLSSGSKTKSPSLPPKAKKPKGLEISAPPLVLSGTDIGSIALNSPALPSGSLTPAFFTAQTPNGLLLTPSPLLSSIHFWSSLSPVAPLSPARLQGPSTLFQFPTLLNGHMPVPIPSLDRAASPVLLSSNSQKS
# Outline: as §1
# ELF5 = biological target: T5, ELF5 (Homo sapiens, UniProt Q9UKW6-2 1-255)
# T5 sequence: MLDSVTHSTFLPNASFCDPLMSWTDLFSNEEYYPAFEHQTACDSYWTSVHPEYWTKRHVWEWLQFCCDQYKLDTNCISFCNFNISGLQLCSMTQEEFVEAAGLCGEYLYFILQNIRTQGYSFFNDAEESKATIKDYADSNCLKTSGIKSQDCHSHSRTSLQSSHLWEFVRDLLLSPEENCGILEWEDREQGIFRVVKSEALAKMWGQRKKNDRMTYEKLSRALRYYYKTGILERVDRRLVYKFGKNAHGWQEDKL
# Outline: as §1
# GABPA = biological target: T6, GABPA (Homo sapiens, UniProt Q06546 1-454)
# T6 sequence: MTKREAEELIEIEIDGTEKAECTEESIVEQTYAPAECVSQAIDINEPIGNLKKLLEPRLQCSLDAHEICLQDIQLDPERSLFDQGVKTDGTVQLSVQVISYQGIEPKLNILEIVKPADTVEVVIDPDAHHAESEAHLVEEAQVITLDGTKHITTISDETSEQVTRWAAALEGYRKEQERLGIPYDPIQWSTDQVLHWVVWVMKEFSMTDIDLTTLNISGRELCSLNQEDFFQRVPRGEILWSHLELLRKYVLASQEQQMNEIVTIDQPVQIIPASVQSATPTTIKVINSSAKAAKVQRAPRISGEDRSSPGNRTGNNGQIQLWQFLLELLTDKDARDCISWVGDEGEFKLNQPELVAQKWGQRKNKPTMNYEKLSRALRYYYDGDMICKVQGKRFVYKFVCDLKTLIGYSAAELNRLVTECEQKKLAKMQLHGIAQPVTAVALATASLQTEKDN
# Outline: as §1
# SPIB = SPIB (Homo sapiens, UniProt Q01892 1-262)
# Outline: as §1
# CRX, sequence (O43186 whole entry): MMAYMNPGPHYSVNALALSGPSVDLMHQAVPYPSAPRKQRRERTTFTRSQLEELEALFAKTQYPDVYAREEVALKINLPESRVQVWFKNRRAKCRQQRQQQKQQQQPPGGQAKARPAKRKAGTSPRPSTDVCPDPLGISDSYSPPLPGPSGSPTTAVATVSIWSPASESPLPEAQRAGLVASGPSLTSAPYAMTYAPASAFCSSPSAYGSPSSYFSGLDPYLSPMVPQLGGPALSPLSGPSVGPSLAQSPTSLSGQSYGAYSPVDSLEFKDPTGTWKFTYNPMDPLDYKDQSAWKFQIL
# SPIB, sequence (Q01892 whole entry): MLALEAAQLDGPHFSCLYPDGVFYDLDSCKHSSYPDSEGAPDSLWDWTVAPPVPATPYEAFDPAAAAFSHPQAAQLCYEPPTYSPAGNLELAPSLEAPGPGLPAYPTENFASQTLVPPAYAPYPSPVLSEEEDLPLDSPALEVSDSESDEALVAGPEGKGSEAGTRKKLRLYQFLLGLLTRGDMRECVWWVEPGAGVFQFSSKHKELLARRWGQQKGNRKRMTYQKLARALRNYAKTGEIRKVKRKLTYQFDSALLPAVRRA
sequence,measurement,setting,value
GGTTGT,binding signal,ELF3,"1.06 fold enrichment (6-mer frequency, TF over GST control)"
same,binding signal,SPDEF,"1.03 fold enrichment (6-mer frequency, TF over GST control)"
GCATAA,binding signal,CRX,"1.15 fold enrichment (6-mer frequency, TF over GST control)"
GATCAG,binding signal,CRX,"1.08 fold enrichment (6-mer frequency, TF over GST control)"
GGATTG,binding signal,CRX,"1.12 fold enrichment (6-mer frequency, TF over GST control)"
ATCAGG,binding signal,CRX,"1.04 fold enrichment (6-mer frequency, TF over GST control)"
ACAAGG,binding signal,EHF,"1.04 fold enrichment (6-mer frequency, TF over GST control)"
same,binding signal,ELK3,"1.02 fold enrichment (6-mer frequency, TF over GST control)"
same,binding signal,ELF3,"1.09 fold enrichment (6-mer frequency, TF over GST control)"
same,binding signal,ELF5,"1.14 fold enrichment (6-mer frequency, TF over GST control)"
GGGGAT,binding signal,CRX,"1.21 fold enrichment (6-mer frequency, TF over GST control)"
TAAGGA,binding signal,CRX,"1.22 fold enrichment (6-mer frequency, TF over GST control)"
same,binding signal,ELF5,"1.32 fold enrichment (6-mer frequency, TF over GST control)"
ATTGGA,binding signal,CRX,"1.03 fold enrichment (6-mer frequency, TF over GST control)"
GCGGAT,binding signal,CRX,"1.2 fold enrichment (6-mer frequency, TF over GST control)"
same,binding signal,SPDEF,"1.25 fold enrichment (6-mer frequency, TF over GST control)"
CCAAAG,binding signal,GABPA,"1.01 fold enrichment (6-mer frequency, TF over GST control)"
same,binding signal,SPIB,"1.01 fold enrichment (6-mer frequency, TF over GST control)"
same,binding signal,CRX,"1.05 fold enrichment (6-mer frequency, TF over GST control)"

# From article PMC7862700, “An all-to-all approach to the identification of sequence-specific readers for epigenetic DNA modifications on cytosine”
